Drawing on PubChem BioAssay (NCATS), this text covers max response and Potency for 13 compounds.

“And” between values parts separate entries of the source, which are not always exact repeats. Equal values may be shown once. Inconclusive results are not listed. Values without a mark were called inactive. The source made the active and inactive calls. The call rests on the fitted dose curve; in most records, active means well fitted curve in the direction sought with a large enough effect; inconclusive means small, poorly fitted or top-dose-only effect, or another doubt; inactive means no such curve, though single readings can be large or run the other way.
On the % scale 0 is the no-effect control and ±100 the full control effect; potency means the concentration at half of the fitted maximal effect.

A short description of the assay: qHTS Assay for Identifying Gametocytocidal Compounds (AID 743244).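 On max response: actives lower the fluorescent signal which means gametocytes are killed.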 To be noted: P. falciparum 3D7 stage III-V gametocytes, alamarBlue, 72 h; max response: hits give low values. The procedure, abridged: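 A resazurin-based viability read-out was applied to mature P. falciparum gametocytes: 72 h compound treatment, then 24 h dye incubation, with falling fluorescence signalling gametocytocidal effect.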
In the case of `CCCOC(=O)c1ccccc1O`, the max response is -13%. Still for that read-out and setting: for `CC[C@@H]1/C=C(\C)C[C@H](C)C[C@H](OC)[C@H]2O[C@@](O)(C(=O)C(=O)N3CCCC[C@H]3C(=O)O[C@H](/C(C)=C/[C@@H]3CC[C@@H](Cl)[C@H](OC)C3)[C@H](C)[C@@H](O)CC1=O)[C@H](C)C[C@@H]2OC` the value was -7.71%; for `CC(CN1c2ccccc2Sc2cccnc21)N(C)C` (stereo not drawn), 4.99%; for `C[C@@H]1NC(=O)[C@@H](N)CNC(=O)[C@H](C2CCNC(N)=N2)NC(=O)/C(=C/NC(N)=O)NC(=O)[C@H](CNC(=O)C[C@@H](N)CCCN)NC1=O` (stereo partly drawn), 0.778% and -5.05%. On the same count and under the same terms, for `NC(Cc1ccccc1)C(=O)O` (stereo not drawn) the value was 3.95%. In the case of `CC1CS(=O)(=O)CCN1/N=C/c1ccc([N+](=O)[O-])o1` (stereo not drawn), the Potency was 14.1 µM (active). As for `Cc1ccccn1`, the max response is 2.7%. On to `c1ccc(-n2cnnn2)cc1`, for which the max response is 0.811%. On the same count and under the same terms, for `C/C(=C\C(=O)OCCCCCCCCC(=O)O)C[C@@H]1OC[C@H](C[C@@H]2O[C@H]2[C@@H](C)[C@H](C)O)[C@@H](O)[C@H]1O` the value was -6.76%; for `O=C(O)c1ccc(OCCn2ccnc2)cc1`, 0.359%. Same read-out and setting: for `Oc1ccc(/C=C/c2cc(O)cc(O)c2)cc1` the value was -0.421% and 10.7%; for `CC1C(=O)CC2C3(C)CCC2(C(C)C(=O)O)C(=O)C13` (stereo not drawn), -7.97%; for `CN1c2c(nc(N)[nH]c2=O)NCC1CNc1ccc(C(=O)NC(CCC(=O)O)C(=O)O)cc1` (stereo not drawn), 15.5%.
